Compounds with a hit are over-represented: about 3.2% of the library has one in this group of screens.
DENV2 CPE: protects cells from dengue virus 2 cytopathic effect; DENV2-infected cells, cytopathic effect rescue, plate reader; CPE inhibition, % at 9.99 µM; 350,000 compounds, 1.7% hits; in the data active means CPE inhibition above about 20%, passing the limit was not always enough; inconclusive means no clear call, values can overlap the other calls; tested in BHK-21 cells
ERAP1 HTS inh: inhibitors of human ERAP1 aminopeptidase; AID 652197; 340,000 compounds, 0.15% hits; inhibition, % at 10.7 µM; Q9NZ08; recombinant ERAP1, Leu-AMC fluorescence, 60 min;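 active means mean replicate inhibition of at least 30%, or all replicates individually reaching that 30% level; inactive means mean below 30% and not every replicate reaching it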
Target sequence (Q9NZ08 whole entry, looked up): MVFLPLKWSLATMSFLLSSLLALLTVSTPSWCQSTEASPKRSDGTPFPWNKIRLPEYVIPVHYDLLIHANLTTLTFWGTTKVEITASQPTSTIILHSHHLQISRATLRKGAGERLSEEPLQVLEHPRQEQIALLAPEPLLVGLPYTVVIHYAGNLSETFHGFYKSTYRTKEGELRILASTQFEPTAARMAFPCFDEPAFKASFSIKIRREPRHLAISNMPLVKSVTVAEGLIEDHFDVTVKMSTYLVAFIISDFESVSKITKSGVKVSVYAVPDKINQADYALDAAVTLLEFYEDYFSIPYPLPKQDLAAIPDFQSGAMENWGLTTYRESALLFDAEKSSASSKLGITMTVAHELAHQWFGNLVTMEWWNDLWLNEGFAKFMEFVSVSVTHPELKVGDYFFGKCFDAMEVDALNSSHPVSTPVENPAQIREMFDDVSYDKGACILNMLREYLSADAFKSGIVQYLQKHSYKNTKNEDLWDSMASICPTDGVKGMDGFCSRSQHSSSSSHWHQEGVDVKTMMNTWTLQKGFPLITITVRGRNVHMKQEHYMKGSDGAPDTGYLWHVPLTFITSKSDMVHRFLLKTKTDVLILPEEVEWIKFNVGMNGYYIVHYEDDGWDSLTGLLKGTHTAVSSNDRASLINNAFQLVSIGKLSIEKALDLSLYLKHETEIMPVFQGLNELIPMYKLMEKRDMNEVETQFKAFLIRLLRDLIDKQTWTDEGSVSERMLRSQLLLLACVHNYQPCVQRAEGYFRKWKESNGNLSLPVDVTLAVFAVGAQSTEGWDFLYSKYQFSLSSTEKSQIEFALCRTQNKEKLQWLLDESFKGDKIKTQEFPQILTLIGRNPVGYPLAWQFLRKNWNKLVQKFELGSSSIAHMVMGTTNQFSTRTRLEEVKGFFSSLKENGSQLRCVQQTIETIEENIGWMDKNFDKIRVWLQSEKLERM
PGC1a acetyl inh: modulators of PGC1a acetylation; U2OS PGC1a acetylation, AlphaScreen anti-acetyl-lysine; with virally co-expressed GCN5 acetyltransferase; inhibition, % at 15.6 µM; 350,000 compounds, 0.17% hits;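 active means every replicate shows inhibition of at least 40%; inconclusive means mean inhibition at least 40% but some replicate below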
Ecoli rRNA inh: inhibitors of bacterial rRNA selective over humanized ribosomes; E. coli WT GFP vs humanized-ribosome RFP mutants, fluorescence, 24 h; active compounds read low; DMSO median 0, no signal -100; GFP signal change (wild-type ribosome), % (test concentration not listed); 350,000 compounds, 1.6% hits;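 active means significant combined selectivity score with lowered wild-type GFP, culture density cut under 30%, mutant RFP and density less affected; inactive means any of these conditions unmet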
CaV13 ICDI inh: Disruptors of the CACNA1D IQ motif to Ca2+-dependent inactivation inhibitor domain association, primary screening, Förster resonance energy transfer in intact living …; AID 743397; 340,000 compounds, 0.098% hits; inhibition, % at 12.3 µM; HEK cells, CFP/YFP FRET ICDI-IQ, plate reader, 10 min; percent FRET-ratio fall versus neutral wells;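 active means mean replicate inhibition of at least 30% and at least 1% of replicates passing that level; inconclusive means only one of the two criteria is met; inactive means neither criterion is met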
INS-1E GSIS act: GLuc luminescence reporter in INS-1E cells, primary screen for activators of glucose-dependent secretion of insulin; INS-1E GLuc reporter insulin secretion, 2-3 h; activation, % at 16.6 µM; 370,000 compounds, 0.61% hits; AID 743287;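 active means lowest replicate activation of at least 40%, so every replicate reaches that level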
HepG2 cytotox: kills or reduces viability of HepG2 cells; shares compounds with Ecoli rRNA inh; ATP luminescence, 72 h; activity change, negative = cytotoxicity, unspecified at 26 µM; 30 tested, under 10 active; AID 743480;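 active means compounds whose fitted half-maximal signal-loss concentration is at most twice their highest valid dose; inconclusive means flat curve with 30 to 70% signal loss, or poor fit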
AID977621: growth inhibition of wild-type GFP E. coli, dose response, H69 mutant RFP, cherry-pick; activity change, negative = inhibition at 50 µM; shares compounds with Ecoli rRNA inh; 1,900 tested, under 10 active; E. coli wild-type GFP strain growth, fluorescence, 24 h;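 active means Wild-type ribosome reporter drop at least double the humanized mutant ribosome reporter drop, growth loss under a set limit; inconclusive means no clear call, values can overlap the other calls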;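 further: wild-type GFP and H69 mutant RFP strains grown together 50/50 in each well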
AID977628: growth of wild-type and h24-humanized E. coli strains – h24 mutant RFP vs wild-type GFP, cherry-pick, dose response; shares compounds with Ecoli rRNA inh; E. coli WT GFP strain growth, fluorescence, 24 h; activity change, negative = inhibition at 50 µM; 1,900 tested, under 10 active; AID 977628;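 active means compound lowering the normal-ribosome reporter at least twice as much as the humanized-ribosome reporter, growth loss under a set limit; inconclusive means no clear call, values can overlap the other calls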;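 further: wild-type GFP and h24 humanized RFP strains co-cultured 1 to 1 per well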
Of the large screens only hits and unclear results are named; the others gave an inactive call (follow-up assays come after a bar, where shown); ! = not active in a repeat.

CNC[C@H]1Oc2c(NC(C)=O)cccc2C(=O)N(C)C[C@@H]1C	none (no result: DENV2 CPE, ERAP1 HTS inh, PGC1a acetyl inh, CaV13 ICDI inh)
Cc1ccc([N+](=O)[O-])c(OCCn2cnc3ccccc32)c1	Ecoli rRNA inh -19.6 | AID977621 inactive | AID977628 inactive
N#C[C@H]1[C@@H](c2ccccc2C2=CCCCC2)[C@@H](CO)N1C(=O)NC1CCCCC1	DENV2 CPE inconclusive (no result: CaV13 ICDI inh)
CN1C(C(=O)NCc2ccc(OC(F)(F)F)cc2)CC2Cn3c(nc4cc(Cl)c(Cl)cc43)C21 (stereo unspecified)	none (no result: PGC1a acetyl inh)
CCCNC(=O)Nc1ccc2c(c1)OC[C@H](C)N(CC1CCCC1)C[C@H](C)[C@H](OC)CN(C)C2=O	none (no result: CaV13 ICDI inh)
Cc1ccnc(NS(=O)(=O)c2ccc(NC(=O)c3ccc4c(c3)OCCO4)cc2)n1	Ecoli rRNA inh -23 (no result: PGC1a acetyl inh) | AID977621 inactive | AID977628 inactive
COc1ccc(OC)c(-c2csc(NC(=O)C3COc4ccccc4O3)n2)c1 (stereo unspecified)	Ecoli rRNA inh -23 | AID977621 inactive
COc1ccccc1-c1cc2nc(NCCc3ccc(S(N)(=O)=O)cc3)ccn2n1	none (no result: INS-1E GSIS act)
O=C(N[C@H]1C=C[C@H](CC(=O)N2CCN(c3ccccc3)CC2)O[C@@H]1CO)c1ccncc1	none (no result: CaV13 ICDI inh)
CCCC(=O)Nc1ccc2c(c1)C(=O)N(C)C[C@H](OC)[C@H](C)CN(C(=O)c1cccnc1)[C@@H](C)CO2	DENV2 CPE inconclusive (no result: CaV13 ICDI inh)
Cc1ccc(OCCOCCn2cnc3ccccc3c2=O)c([N+](=O)[O-])c1	none (no result: PGC1a acetyl inh)
C[C@H]1CN([C@@H](C)CO)C(=O)c2cccc(NC(=O)c3cnccn3)c2O[C@@H]1CN(C)Cc1ccncc1	none (no result: CaV13 ICDI inh)
Cc1ccc(S(=O)(=O)Nc2ccc3c(c2)C(=O)N([C@H](C)CO)C[C@H](C)[C@H](CN(C)Cc2ccncc2)OCCCC[C@H](C)O3)cc1	none (no result: CaV13 ICDI inh)
COc1cccc(CNC(=O)C[C@H]2CC[C@@H]3[C@H](COc4ccc(NC(C)=O)cc4C(=O)N3C)O2)c1	none (no result: ERAP1 HTS inh, CaV13 ICDI inh)
O=C(CN1CCN(S(=O)(=O)c2ccc(Cl)cc2)CC1)Nc1ccc2c(c1)CCC2	Ecoli rRNA inh -21 (no result: DENV2 CPE, PGC1a acetyl inh) | AID977621 inactive | AID977628 inconclusive
O=C(N/N=C/c1ccccc1OCc1ccccc1)c1cccs1	none (no result: DENV2 CPE, ERAP1 HTS inh, Ecoli rRNA inh)
O=C(O)CCN(Cc1ccccc1)S(=O)(=O)c1ccccc1Cl	Ecoli rRNA inh -19.8 (no result: CaV13 ICDI inh) | AID977621 inactive
CC(=O)c1nn(-c2ccccc2)cc1C(=O)c1ccc(C)cc1	none (no result: ERAP1 HTS inh, INS-1E GSIS act)
O=C(N/N=C/c1ccncc1)c1ccccc1	none (no result: DENV2 CPE, ERAP1 HTS inh, PGC1a acetyl inh, Ecoli rRNA inh)
O=C(N[C@H]1CC1c1ccccc1)c1ccc([N+](=O)[O-])cc1 (stereo partly specified)	Ecoli rRNA inh -28 (no result: PGC1a acetyl inh, INS-1E GSIS act) | AID977621 inconclusive | AID977628 inactive
COC(=O)c1cccc(CN2C(=O)SC(Nc3ccc(C)cc3)C2=O)c1 (stereo unspecified)	Ecoli rRNA inh -16.5 (no result: PGC1a acetyl inh) | AID977621 inactive | AID977628 inconclusive
O=C(CC1CC1)Nc1ccc2c(c1)[C@H]1C[C@@H](CC(=O)N3CCc4ccccc4C3)O[C@H](CO)[C@H]1O2	none (no result: CaV13 ICDI inh)
CCOC(=O)C1=C[C@@H](CC)N(S(=O)(=O)c2ccc(C)cc2)[C@H]1c1cccc(Cl)c1	none
C[C@H](CO)N1C[C@H](C)[C@H](CN(C)C(=O)c2ccccc2)OCCCC[C@H](C)Oc2ccc(NC(=O)CCC(F)(F)F)cc2C1=O	none (no result: CaV13 ICDI inh)
O=C(O)CCN(Cc1ccccc1)S(=O)(=O)c1ccc(Cl)cc1F	Ecoli rRNA inh -20 | AID977621 inactive | AID977628 inconclusive
Cc1cccc(-c2n[nH]c(S(C)(=O)=O)c2C#N)c1	none (no result: PGC1a acetyl inh)
CO[C@@H]1CN(C)C(=O)c2ccc(NC(=O)Cc3ccccc3)cc2OC[C@H](C)N(CC2CC2)C[C@@H]1C	none (no result: CaV13 ICDI inh)
O=C(Nc1ccccc1F)N1CCCCN2[C@@H](CO)[C@H](c3ccc(C#Cc4cccnc4)cc3)[C@@H]2C1	Ecoli rRNA inh -19 (no result: CaV13 ICDI inh) | AID977621 inactive | AID977628 inconclusive
Cc1cc(C)nc(N(C#N)CC(=O)c2ccccc2)n1	none (no result: DENV2 CPE, CaV13 ICDI inh)
CCOc1ccc2[nH]cc(S(=O)(=O)c3ccc(Cl)cc3)c(=O)c2c1	none
CCOC(=O)c1sc(NC(=O)CN2CCN(c3ccccc3)CC2)nc1C	Ecoli rRNA inh -20 (no result: PGC1a acetyl inh) | AID977628 inactive
c1cncc(-c2nc3cc4ccccc4cc3[nH]2)c1	Ecoli rRNA inh -26 | AID977621 inactive
COc1ccc(OC)c(CN2CCCC(C(=O)c3ccccc3SC)C2)c1 (stereo unspecified)	Ecoli rRNA inh -18.4 | AID977628 inconclusive
C[C@@H]1CCCCO[C@@H](CN(C)S(C)(=O)=O)[C@@H](C)CN([C@@H](C)CO)C(=O)c2cc(N(C)C)ccc2O1	none (no result: DENV2 CPE, ERAP1 HTS inh, CaV13 ICDI inh)
C[C@H](CO)N1C[C@H](C)[C@@H](CN(C)Cc2ccc(C(=O)O)cc2)Oc2ccc(NC(=O)CCC(F)(F)F)cc2C1=O	none (no result: CaV13 ICDI inh)
COc1ccc(CN2C(=O)NC(C)(c3ccc(C)cc3)C2=O)cc1F (stereo unspecified)	Ecoli rRNA inh -22 | AID977621 inactive | AID977628 inconclusive
CN1CCN(C(=O)C[C@H]2C=C[C@H](NC(=O)Cc3ccccn3)[C@@H](CO)O2)CC1	none (no result: CaV13 ICDI inh)
Cc1cccc(NC(=O)CN(C)S(=O)(=O)c2cccs2)c1	Ecoli rRNA inh -27 (no result: PGC1a acetyl inh) | AID977621 inactive | AID977628 inconclusive
CCOc1ccc(CCNC(=O)CN2C(=O)CCSc3ccccc32)cc1	Ecoli rRNA inh -20 | AID977628 inconclusive
Cc1ccc(C2(c3noc(CN(C)Cc4cccnc4)n3)CCCC2)cc1	Ecoli rRNA inh -31.5 | AID977628 inconclusive
CCc1nnc(NC(=O)CSc2ncc(-c3ccccc3)[nH]2)s1	Ecoli rRNA inh -20 | AID977621 inactive | AID977628 inactive
Cc1ccc2oc(=O)n(CC(=O)OCCC(C)C)c2c1	Ecoli rRNA inh -18 (no result: ERAP1 HTS inh) | AID977621 inactive | AID977628 inactive
